From PubChem BioAssay (NCI) come the findings set out here.

SMILES strings stand for the structures. This is part of a sample that, as a whole, favours compounds with a hit. Of some 83,000 tested, about 20% had one in any assay.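 Cell lines were cultured in 96-well plates, exposed to a single compound concentration, and assessed for percent growth 48 hours later.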 A number with no mark means an inactive call. Calls of active or inactive are those of the source. Rule for the calls: active = growth percent below 10; inactive = the rest.

Test systems include HCT-15 colon; HT29 colon; SNB-75 CNS; SNB-19 CNS; U251 CNS; PC-3 prostate; SK-MEL-5 melanoma; UACC-62 melanoma; LOX IMVI melanoma; SK-MEL-28 melanoma; SK-MEL-2 melanoma; EKVX NSCLC; SN12C renal; UO-31 renal; TK-10 renal; ACHN renal; CAKI-1 renal; A498 renal; CCRF-CEM leukemia; MOLT-4 leukemia.
Holding throughout (test): NCI-60 one-dose screen, 48 h (100 = growth as untreated, 0 = no growth, -100 = all killed)
Common to all, as to details: 10 µM unless noted

With `CC(=O)[C@@H]1CCC=C2CC[C@]3(C)[C@@H](CC[C@@H]4[C@@]5(C)CCCNC(C)(C)[C@@H]5CC[C@]43C)[C@H]21`, the growth with HCT-15 colon was -89% (active); in the test on HT29 colon it was -83.7% (active); with SNB-75 CNS, 23.5%; with SNB-19 CNS, -77.2% (active); in the test with U251 CNS, -98.8% (active); in the test on PC-3 prostate, -21.4% (active). Moreover, the growth with SK-MEL-5 melanoma is 64.2%; in the test with UACC-62 melanoma, -79% (active); in the test on LOX IMVI melanoma, -99.5% (active); in the test on SK-MEL-28 melanoma, -42.3% (active); in the test with SK-MEL-2 melanoma, -52.3% (active); in the test on EKVX NSCLC it was -47.8% (active). The growth is -87.9% (active) in the test on SN12C renal; 18.4% in the test with UO-31 renal; -46.6% (active) in the test on TK-10 renal; -82.4% (active) in the test on ACHN renal; -92.5% (active) in the test on CAKI-1 renal; 69.8% in the test on A498 renal. Also, the growth is -23.4% (active) with CCRF-CEM leukemia and -46.4% (active) in the test with MOLT-4 leukemia.
`O=C(NNc1nccc(Nc2ccc(S(=O)(=O)Nc3ccncc3)cc2)n1)c1ccccc1`: the growth in the test on HCT-15 colon is 107%; with HT29 colon, 94.4%; with SNB-75 CNS, 99%; in the test on SNB-19 CNS, 109%; with U251 CNS it was 99.6%; with PC-3 prostate it was 100%. Besides, the growth with SK-MEL-5 melanoma was 102%; in the test with UACC-62 melanoma, 101%; in the test with LOX IMVI melanoma it was -40.5% (active); in the test on SK-MEL-28 melanoma it was 106%; with SK-MEL-2 melanoma, 106%; in the test on EKVX NSCLC, 104%. For the same compound, the growth in the test on SN12C renal is 107%; in the test with UO-31 renal, 93.9%; in the test with TK-10 renal it was 95.3%; with ACHN renal, 104%; with CAKI-1 renal, 92.8%; in the test on A498 renal it was 103%. Also, the growth in the test on CCRF-CEM leukemia was 111%; in the test with MOLT-4 leukemia, 96.7%.
On to `CCN(CC)c1nc(SCc2ccccc2Cl)ncc1C`, for which the growth is 96.4% in the test on HCT-15 colon; 107% in the test on HT29 colon; 97.8% in the test on SNB-75 CNS; 96.4% in the test on SNB-19 CNS; 92.6% with U251 CNS; 89.9% in the test on PC-3 prostate. In addition, the growth is 83.8% in the test on SK-MEL-5 melanoma; 81.2% with UACC-62 melanoma; 95.9% with LOX IMVI melanoma; 118% with SK-MEL-28 melanoma; 118% with SK-MEL-2 melanoma; 101% with EKVX NSCLC. Moreover, the growth in the test on SN12C renal is 96.7%; with UO-31 renal it was 102%; in the test on TK-10 renal, 117%; in the test with ACHN renal, 108%; with CAKI-1 renal it was 88.8%; in the test on A498 renal, 91.2%. For the same compound, the growth was 92.7% in the test with CCRF-CEM leukemia and 105% with MOLT-4 leukemia.
For `COc1ccc2[nH]cc(C(c3cc(F)cc(F)c3)c3c[nH]c4ccc(OC)cc34)c2c1`, the growth with HCT-15 colon is 65.2%; in the test on HT29 colon, 81.5%; with SNB-75 CNS it was 85.9%; in the test on SNB-19 CNS, 82.9%; in the test with U251 CNS, 86.8%; in the test on PC-3 prostate, 50.2%. For the same compound, the growth was 91.7% with SK-MEL-5 melanoma; 85.5% in the test with UACC-62 melanoma; 67.3% in the test on LOX IMVI melanoma; 105% in the test with SK-MEL-28 melanoma; 62.5% with SK-MEL-2 melanoma; 88.4% in the test on EKVX NSCLC. The growth with SN12C renal is 87.3%; with UO-31 renal, 44.2%; in the test with TK-10 renal it was 124%; in the test on ACHN renal it was 82.9%; in the test on CAKI-1 renal, 101%; with A498 renal, 77.8%. Besides, the growth in the test with CCRF-CEM leukemia was 60.1%; in the test on MOLT-4 leukemia, 37.4%.
In the case of `CCCCCCCCCCCCCCCCCCOc1ccccc1CC(=O)NCC[N+]1(C)CCCC1`, the growth is 93.9% in the test on HCT-15 colon; 8.69% (active) in the test with HT29 colon; 45% with SNB-75 CNS; 35.2% in the test with SNB-19 CNS; 6.79% (active) in the test on U251 CNS; 4.91% (active) with PC-3 prostate. Moreover, the growth in the test on SK-MEL-5 melanoma was 73%; in the test on UACC-62 melanoma, 43.2%; in the test on LOX IMVI melanoma it was 53.4%; with SK-MEL-28 melanoma, 84.2%; in the test on SK-MEL-2 melanoma, 62.4%; in the test on EKVX NSCLC it was 92%. Also, the growth in the test with SN12C renal is 29.8%; with UO-31 renal, 85.1%; in the test on TK-10 renal it was 25.9%; in the test on ACHN renal, 95.8%; in the test with CAKI-1 renal, 74%; with A498 renal, 71.5%. For the same compound, the growth in the test on CCRF-CEM leukemia is 18.8%; in the test on MOLT-4 leukemia, 14%.
`O=C(/C=C/c1ccccc1)c1cccc(OCCCOc2cccc(C(=O)/C=C/c3ccccc3)c2)c1`: the growth was 57.4% in the test with HCT-15 colon; 52.4% in the test on HT29 colon; 93.9% with SNB-75 CNS; 85.7% with SNB-19 CNS; 64.3% in the test on U251 CNS; 82.8% in the test with PC-3 prostate. Also, the growth is 100% in the test with SK-MEL-5 melanoma; 87.3% in the test on UACC-62 melanoma; 58.1% in the test with LOX IMVI melanoma; 102% with SK-MEL-28 melanoma; 101% in the test on SK-MEL-2 melanoma; 103% in the test with EKVX NSCLC. In addition, the growth was 94.2% with SN12C renal; 74.2% in the test on UO-31 renal; 107% in the test with TK-10 renal; 102% with ACHN renal; 86.4% in the test with CAKI-1 renal; 92% in the test on A498 renal. Also, the results for the growth with CCRF-CEM leukemia and in the test with MOLT-4 leukemia were 76.5% and 86.9%, respectively.
Consider `O=Cc1ccc([N+](=O)[O-])s1`, for which the growth was 48.7% in the test on HCT-15 colon; 55.4% with HT29 colon; 85.8% in the test on SNB-75 CNS; 91.4% in the test with SNB-19 CNS; 89.6% with U251 CNS; 92.6% in the test with PC-3 prostate. The growth was 102% in the test with SK-MEL-5 melanoma; 80.2% with UACC-62 melanoma; 85.8% with LOX IMVI melanoma; 99.5% in the test with SK-MEL-28 melanoma; 107% in the test with SK-MEL-2 melanoma; 114% with EKVX NSCLC. Besides, the growth in the test with SN12C renal is 84.1%; with UO-31 renal, 89.8%; in the test with TK-10 renal, 112%; in the test with ACHN renal, 90.8%; with CAKI-1 renal it was 100%; in the test on A498 renal, 94.5%. Moreover, the growth in the test with CCRF-CEM leukemia is 88.2%; in the test on MOLT-4 leukemia, 88.3%.
In the case of `O=C(CN1C(=O)CCC1=O)Nc1ncc(Cc2ccc(F)cc2)s1`, the growth is 102% with HCT-15 colon; 106% in the test on HT29 colon; 94.3% in the test with SNB-75 CNS; 96.3% in the test on SNB-19 CNS; 97.5% in the test on U251 CNS; 92.4% in the test with PC-3 prostate. In addition, the growth in the test on SK-MEL-5 melanoma was 99.6%; in the test with UACC-62 melanoma, 92.1%; in the test with LOX IMVI melanoma, 94.3%; with SK-MEL-28 melanoma it was 106%; in the test with SK-MEL-2 melanoma it was 100%; in the test on EKVX NSCLC, 92.6%. Further, the growth in the test with SN12C renal is 98.8%; with UO-31 renal it was 76%; with TK-10 renal, 101%; in the test with ACHN renal it was 98.6%; in the test with CAKI-1 renal, 91.5%; with A498 renal it was 105%. For the same compound, the growth in the test with CCRF-CEM leukemia is 105%; in the test on MOLT-4 leukemia, 102%.
